The values that follow come from PubChem BioAssay (NCATS).

One experiment deals with SC27B. As to the kind of experiment: qHTS profiling for inhibitors of Plasmodium falciparum proliferation (AID 504749). Further: potency means the concentration at half of the fitted maximal effect. The following applies: P. falciparum in erythrocytes, SYBR Green DNA, 72 h; series mostly up to 28.7 µM. The essentials:
(§1)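 Three-day growth assay of blood-stage parasites in erythrocytes (0.3% parasitemia, 2.5% hematocrit) at 37 C, 5% CO2, quantified by SYBR Green DNA staining after overnight detergent lysis.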
(In general: Quantitative high-throughput screening tests each substance at several concentrations.)

In another experiment the test system is TAB109. The description is as above. The following applies: P. falciparum in erythrocytes, SYBR Green DNA, 72 h; series mostly up to 28.7 µM. The essentials:
as §1

The subject of a further experiment is TAB113. The experiment is described as above. The following applies: P. falciparum in erythrocytes, SYBR Green DNA, 72 h; series mostly up to 28.7 µM. The essentials: as §1
The test system of another experiment is TAB165. Described as above. The settings on record: P. falciparum in erythrocytes, SYBR Green DNA, 72 h; series mostly up to 28.7 µM. The essentials:
as §1

Another experiment concerns W2. The description is as above. The following applies: P. falciparum in erythrocytes, SYBR Green DNA, 72 h; series mostly up to 28.7 µM. The essentials: as §1
Another experiment concerns CRL-7250. Kind of experiment: Cytotoxic Profiling of Annotated Libraries Using Quantitative High-Throughput Screening (AID 1296008). On max response: on the % scale 0 is the no-effect control and ±100 the full control effect. The following applies: Five cell lines viability, CellTiter-Glo ATP luminescence, 48-72 h; max response: active compounds read low. The essentials:
(§2)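 Cytotoxicity was measured as CellTiter-Glo ATP luminescence, read after 10 min at room temperature. Compound treatment of the cells lasted 48 or 72 hr at 37 degrees Celsius in a qHTS format.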

In experiment [1] the test system is HaCat. Described as above. The settings on record: Five cell lines viability, CellTiter-Glo ATP luminescence, 48-72 h; max response: active compounds read low. The essentials:
as §2

In the next experiment the test system is KB-3-1. Described as above. The following applies: Five cell lines viability, CellTiter-Glo ATP luminescence, 48-72 h; max response: active compounds read low. The essentials: as §2
For experiment [2], the system named is NIH3T3. The description is as above. The settings on record: Five cell lines viability, CellTiter-Glo ATP luminescence, 48-72 h; max response: active compounds read low. The essentials:
as §2
(ATP-based viability assays read luminescence as a measure of living cells.)

In the next experiment the test system is MCC-13. As to the kind of experiment: qHTS assay to identify novel small-molecules to repurpose for Merkel cell carcinoma treatment (AID 1296009). Further: potency means the concentration at half of the fitted maximal effect. The following applies: MCC and control cell lines, CellTiter-Glo viability, 72 h; series mostly up to 46 µM. The essentials:
(§3)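 After compound transfer in DMSO, plates were kept 72 hr at 37 degree celsius. Luminescent ATP signal from CellTiter-Glo served as viability measure, normalized against DMSO and no-cell controls.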

In the next experiment the test system is MCC-26. The description is as above. The settings on record: MCC and control cell lines, CellTiter-Glo viability, 72 h; series mostly up to 46 µM. The essentials: as §3
For another experiment, the system named is MKL-1. The experiment is described as above. The following applies: MCC and control cell lines, CellTiter-Glo viability, 72 h; series mostly up to 46 µM. The essentials: as §3
The next experiment concerns MKL-2. Described as above. The settings on record: MCC and control cell lines, CellTiter-Glo viability, 72 h; series mostly up to 46 µM. The essentials: as §3
The test system of a further experiment is UISO. The experiment is described as above. The following applies: MCC and control cell lines, CellTiter-Glo viability, 72 h; series mostly up to 46 µM. The essentials:
as §3

The test system of a further experiment is WaGa. The experiment is described as above. The following applies: MCC and control cell lines, CellTiter-Glo viability, 72 h; series mostly up to 46 µM. The essentials:
as §3

The subject of experiment [3] is HACAT. The description is as above. The following applies: MCC and control cell lines, CellTiter-Glo viability, 72 h; at 44.8 µM (top of the series) unless noted. The essentials:
as §3

For experiment [4], the system named is NIH3T3. The description is as above. The following applies: MCC and control cell lines, CellTiter-Glo viability, 72 h; at 44.8 µM (top of the series) unless noted. The essentials:
as §3

A further experiment deals with HEK293T. The experiment is described as above. The following applies: MCC and control cell lines, CellTiter-Glo viability, 72 h; at 44.8 µM (top of the series). The essentials:
as §3

The structures appear in SMILES notation. Inconclusive results are not listed. Unmarked numbers belong to inactive results. Active and inactive are the calls of the source. The call rests on the fitted dose curve; in most records, active means well fitted inhibition curve with a large enough effect; inconclusive means small, poorly fitted or top-dose-only effect; inactive means flat fitted curve, though single readings scatter.
Further: nearly all actives have a fitted effect of over 60% in size.

`C[N+](C)(C)CCOC(=O)C(O)(c1ccccc1)c1ccccc1`: the Potency result in the experiment with SC27B, with TAB109, in the experiment with TAB113, in the experiment with TAB165, in the experiment on W2 and in the experiment with MCC-13 was “inactive” each time. The Potency result with MCC-26, in the experiment on MKL-1, with MKL-2, in the experiment with UISO and in the experiment with WaGa was “inactive” in each case. The max response with CRL-7250 was 1.11%; in the experiment on HaCat [1], 1.68%; in the experiment on KB-3-1 it was -1.19%; with NIH3T3 [2], 2.06%.
On to `OC(c1ccccc1)(c1ccccc1)C1CCNCC1`, for which the Potency result with SC27B, in the experiment on TAB109, in the experiment with TAB113, in the experiment on TAB165, in the experiment with W2 and in the experiment with MCC-13 was “inactive” throughout. In addition, the Potency result with MCC-26, with MKL-1, with MKL-2, in the experiment on UISO and in the experiment on WaGa was “inactive” in each case. Further, the max response in the experiment on CRL-7250 is 4.48%; in the experiment on HaCat [1], -12.8%; with KB-3-1, -11.7%; with NIH3T3 [2], -1.52%.
Consider `CCC1(CC)C(=O)NC(=O)NC1=O`, for which the Potency entry in the experiment on SC27B, in the experiment with TAB109, in the experiment on TAB113, in the experiment with TAB165, in the experiment on MCC-13 and with MCC-26 was “inactive” in each case. Also, the Potency entry in the experiment on MKL-1, with MKL-2, in the experiment on UISO and with WaGa was “inactive” throughout. Moreover, the max response was -2.88% with CRL-7250 and -1.45% in the experiment on KB-3-1. For the same compound, the outcome in the experiment with HaCat [1], with NIH3T3 [2], in the experiment on HACAT [3] and in the experiment on NIH3T3 [4] was inactive.
As to `CC(C)NCC(O)c1ccc(N)c(C#N)c1` (stereo not drawn), the Potency result in the experiment on SC27B, in the experiment on TAB109, in the experiment on TAB113, in the experiment on TAB165, with W2 and with MCC-13 was “inactive” in each case. For the same compound, the Potency entry in the experiment with MCC-26, in the experiment on MKL-1, in the experiment with MKL-2, in the experiment on UISO and with WaGa was “inactive” throughout. Also, the max response is 3.52% with CRL-7250, -0.104% with HaCat [1], -10.3% in the experiment with KB-3-1 and 2.77% in the experiment on NIH3T3 [2]. Further, the call with HEK293T was inactive.
With `Oc1c(Br)cc(Br)cc1Br`, the Potency entry in the experiment on SC27B, in the experiment on TAB109, in the experiment on TAB113, with TAB165, in the experiment on W2 and in the experiment on MCC-13 was “inactive” each time. Also, the Potency entry in the experiment on MCC-26, in the experiment on MKL-1, in the experiment with MKL-2, in the experiment with UISO and with WaGa was “inactive” each time. Further, the max response in the experiment on CRL-7250 is -10.6%; in the experiment on HaCat [1] it was -13%; in the experiment on KB-3-1, -5.6%; in the experiment with NIH3T3 [2], -1.39%.
Turning to `Nc1ccc(N)cc1`, the Potency in the experiment on W2 was 3.79 µM (active). Moreover, the results for the max response in the experiment with CRL-7250, with KB-3-1 and with NIH3T3 [2] were -4.93%, -3.68% and -12%, respectively. Besides, the compound was classed as inactive in the experiment with HaCat [1] and in the experiment with HACAT [3]. In addition, the Potency result in the experiment on MCC-13, in the experiment on MCC-26, in the experiment on MKL-1, in the experiment on MKL-2, with UISO and in the experiment on WaGa was “inactive” in each case.
For the compound `COc1ccc2[nH]cc(CCN(C(C)C)C(C)C)c2c1`, the max response with CRL-7250 was -1.26%; in the experiment on HaCat [1], 1.43%; with KB-3-1, -17%; with NIH3T3 [2], 1.94%. Further, the Potency entry in the experiment with MCC-13, in the experiment on MCC-26, with MKL-1, with UISO and in the experiment on WaGa was “inactive” throughout.
Consider `CC[C@H]1C[C@@H]2C[C@H]3c4[nH]c5ccc(OC)cc5c4CCN(C2)[C@@H]13`, for which the max response in the experiment with CRL-7250 is 1.28%; in the experiment with HaCat [1], -4.77%; in the experiment on KB-3-1 it was -8.79%; in the experiment with NIH3T3 [2], -11.9%. The Potency entry in the experiment on MCC-13 and in the experiment with MCC-26 was “inactive” in each case. In addition, the Potency with WaGa was 42.4 µM (active).
As to `NCc1cccnc1`, the Potency result in the experiment with SC27B, with TAB109, in the experiment with TAB113, with TAB165, in the experiment with W2 and with MCC-13 was “inactive” in each case. For the same compound, the Potency result in the experiment with MCC-26, in the experiment with MKL-1, in the experiment with MKL-2, with UISO and in the experiment on WaGa was “inactive” in each case. Moreover, the max response in the experiment on CRL-7250 was -13.7%; in the experiment with KB-3-1 it was -3.91%; in the experiment on NIH3T3 [2], 3.43%. Moreover, the compound was classed as inactive with HaCat [1] and in the experiment with HACAT [3].
As for `C[C@H]1C(=O)O[C@@H]2CCN3CC=C(COC(=O)[C@](C)(O)[C@]1(C)O)[C@H]23`, the Potency result with SC27B, with TAB113, in the experiment with TAB165, with W2, in the experiment with MCC-13 and in the experiment with MCC-26 was “inactive” in each case. In addition, the Potency entry in the experiment with MKL-1, in the experiment with MKL-2, in the experiment with UISO and in the experiment with WaGa was “inactive” throughout. In addition, the values for the max response with CRL-7250, in the experiment with KB-3-1 and with NIH3T3 [2] were -23.7%, -11.3% and -4.3%, respectively. In addition, the result with HaCat [1] and with HACAT [3] was inactive.
In the case of `CCN(CC)CCOC(=O)C(C)(c1ccccc1)c1ccccc1`, the Potency with W2 was 1.35 µM (active). In addition, the max response in the experiment with CRL-7250 is -0.0825%; with KB-3-1, -6.01%; with NIH3T3 [2], 1.33%. In addition, the result in the experiment with HaCat [1] and in the experiment with HACAT [3] was inactive. The Potency result with MCC-13, in the experiment on MCC-26, with MKL-1, with MKL-2, in the experiment on UISO and with WaGa was “inactive” throughout.
`Cc1cccc(Cc2cnc[nH]2)c1C`: the max response is -4.56% in the experiment on CRL-7250, -10% in the experiment with HaCat [1], -11.3% with KB-3-1 and -2.68% in the experiment with NIH3T3 [2]. Besides, the Potency entry with MCC-13, in the experiment with MCC-26, in the experiment on MKL-1, in the experiment with MKL-2 and with WaGa was “inactive” each time.
In the case of `OC(O)C(Cl)(Cl)Cl`, the Potency entry in the experiment with SC27B, in the experiment with TAB109, in the experiment on TAB113, with TAB165, with MCC-13 and in the experiment with MCC-26 was “inactive” each time. The Potency entry in the experiment with MKL-1, in the experiment on MKL-2, in the experiment with UISO and in the experiment with WaGa was “inactive” each time. In addition, the max response in the experiment on CRL-7250 is -3.66%; with KB-3-1, 1.25%. Further, the result in the experiment on HaCat [1], in the experiment with NIH3T3 [2], in the experiment on HACAT [3] and in the experiment on NIH3T3 [4] was inactive.
